Among the data in PubChem BioAssay (NCI) are growth values, retold here.

This is part of a sample that, as a whole, favours compounds with a hit. Of some 83,000 tested, about 20% had one in any assay.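 In brief: 96-well plates, 48 h treatment, single concentration, percent growth endpoint.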 Activity calls are given as the source filed them. Rule for the calls: active = growth percent below 10; inactive = the rest.

The subject of this assay is MDA-MB-468 breast. In words: NCI-60 one-dose screen, 48 h (100 = growth as untreated, 0 = no growth, -100 = all killed). The settings on record: 10 µM unless noted.

For the compound `COc1ccc2c(c1)oc1c(C)c3c(c(C)c12)C(=O)N(Nc1ccccc1)C3=O`, the growth was 115% (inactive).
Then `O=C(/C=C/c1ccccc1)C(Br)C(Br)c1ccccc1` (stereo not given), with -38.1% (active); and `Clc1nc2ccccc2nc1-c1nnc(C2CCCCC2)o1`, with 7.71% (active); and `COc1cc2c3c(c(=O)oc2cc1OS(=O)(=O)c1ccc(C(F)(F)F)cc1)CCCCC3`, with 67% (inactive).
Then `O=S(=O)(O)c1ccc(O)c2ccccc12`, with 104% (inactive); and `CNc1nc(S(=O)c2ccc(C#N)cc2)nc2ccccc12` (stereo not given), with -4.09% (active); and `CCCCCCCCCCCCCCNCc1ccccc1`, with -29.3% (active).
On to `COc1ccc(COc2ccc(/C=C3\C(=O)Nc4ccccc43)cc2OC)cc1`, for which the growth was 100% (inactive).
Then `COc1c(B(O)O)cccc1-c1nc2c(F)cc3n[nH]c(C)c3c2c2c1CCCC2`, with -7.26% (active); and `CCCCn1c(=O)c(/C=C/C(=O)/C=C/c2ccc(OC)cc2)cc2cc(Cl)ccc21`, with 86.1% (inactive); and `COc1ccc(C(=O)/C=C/c2cc(-c3ccc4c(c3)OCO4)n[nH]2)cc1OC`, with 28.2% (inactive).
For the compound `Cc1c(O)c(=O)ccn1C1CCC(CC2CCC(n3ccc(=O)c(O)c3C)CC2)CC1` (stereo not given), the growth was 0.337% (active).
Then `NC(=O)c1c(NC(=O)c2ccccc2C(F)(F)F)sc2c1CCC(=O)C2`, with 14.9% (inactive); and `Cn1cnc2c(F)c(Nc3ccc(Br)cc3F)c(C(=O)NOCCO)cc21`, with 97.3% (inactive); and `NC(=O)c1cccc(-n2ccc3cc(NC(=O)Nc4ccc(N5CCOCC5)c(C(F)(F)F)c4)ccc32)n1`, with 0.818% (active).
Then `COc1ccc(C2Nc3nc(SC)nc(N)c3N=C3c4ccccc4CCC32)cc1` (stereo not given), with 102% (inactive).
Then `N#Cc1c(NC(=O)c2ccc(F)c(Cl)c2)sc2c1CCC(=O)C2`, with -20% (active); and `CC12OC(CC(O)C1O)n1c3ccccc3c3c4c(c5c6ccccc6n2c5c31)C(=O)N(CCN1CCCC1)C4=O` (stereo not given), with 3.48% (active); and `CCOC(=O)c1cc(C(=O)c2cc(OC)c(OC)c(OC)c2)n2ccccc12`, with -7.14% (active).
Regarding `C[C@H](C(=O)Nc1ccc(S(N)(=O)=O)cc1)S(=O)(=O)c1ccccc1`, the growth was 102% (inactive).
In the case of `O=c1c(O)cccn1CCCNCCCN(CCCn1cccc(O)c1=O)CCCn1cccc(O)c1=O`, the growth was 109% (inactive).
Then `c1cn2cc(-c3ccc4cn[nH]c4c3)nc(Nc3ccc(N4CCOCC4)cc3)c2n1`, with 61.8% (inactive).
With `O=S(=O)(Nc1ccc2c(c1)OCO2)c1ccc(-c2cnc(C3CC3)o2)cc1` the figure was -3.85% (active); with `Clc1ncccc1Nc1ccc2nnc(-c3ccncc3)n2n1`, 99.9% (inactive).
With `CC1(C)CC(=O)C2=C(C1)N(c1ccc(OC(F)(F)F)cc1)C(N)=C(C#N)C2c1ccc(Cl)cc1` (stereo not given) the figure was 93.1% (inactive); with `CCN(CC)CCCCNc1c2ccccc2[n+](C)c2c1[nH]c1ccccc12`, -58.5% (active); with `CCCCC[C@H](O)C/C=C1/C(=O)C=C[C@@H]1C/C=C\CCCC(=O)O`, 67.4% (inactive).
As to `O=C(Nc1ccc(N=Cc2ccccc2O)cc1)NC1C=c2ccccc2=CC1` (stereo not given), the growth was 87.1% (inactive).
For the compound `CCN(CC)CCC(CNc1ccnc2cc(Cl)ccc12)c1ccccc1` (stereo not given), the growth is -35.6% (active).
Then `Cc1cccc(-c2cn3ccnc3c(-c3ccc4ncn(Cc5ccccc5)c4c3)n2)c1`, with 83.4% (inactive); and `O=C(CCNCc1ccccc1)c1ccccc1`, with 98.2% (inactive); and `Cc1c(C(=O)NCCC(=O)NO)sc2ncnc(Nc3ccc(NC(=O)Nc4cccc(C(F)(F)F)c4)cc3)c12`, with 97.2% (inactive).
With `CC1=C2C(=C[C@@](C)(CO)[C@@H]2OC(=O)N(C)CCN(C)C(=O)OC(C)(C)C)C(=O)[C@](C)(O)C12CC2` the figure was -10.1% (active); with `COc1ccc(S(=O)(=O)NCCCNc2nccc(-n3cnc4ccccc43)n2)cc1`, 77.2% (inactive).
With `CN(C)CCCC1(c2ccc(F)cc2)OCc2cc(-c3cncc4ccccc34)ccc21` (stereo not given) the figure was -4.62% (active).
For `CCN(C(=O)c1cc2ncccc2[nH]1)[C@H]1CCC[C@@H](NCc2cccc(F)c2)C1`, the growth is 107% (inactive).
Turning to `CC(C)(C)CC(C)(C)c1ccc(OCCOCC[N+](C)(C)CC(=O)[O-])cc1`, the growth was 108% (inactive).
Then `COc1ccccc1C(OC(C)=O)OC(C)=O`, with 98% (inactive); and `O=C(Nc1ccc(Nc2ccncc2)cc1)c1ccc([N+](=O)[O-])cc1`, with -28.1% (active).
Then `CC(C)CSc1oc(-c2ccccc2)nc1S(=O)(=O)c1ccccc1`, with 89.4% (inactive).
